Assay outcomes: PubChem BioAssay, National Center for Advancing Translational Sciences (NCATS)
ClpP mod: qHTS Assay for Activators of ClpP | ATP-dependent Clp protease proteolytic subunit (Bacillus subtilis (strain 168)), P80244 | purified B. subtilis ClpP, FRET peptide cleavage, 20 min | Potency, µM (series often up to 57.5 µM), for the others: at the top dose activity change, negative = active | 340,000 compounds, 1.9% hits | AID 651965, 2013; active means well fitted falling curve with a large enough effect; inconclusive means small, poorly fitted or top-dose-only effect; inactive means no such curve, though single readings can be large or run the other way; further: potency means the concentration at half of the fitted maximal effect; the source files actives as falling curves though it sought activators and does not explain the sign; nearly all actives have a fitted effect of over 65% in size
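ClpP 10 microg/mL final, pH 8 Tris/KCl buffer with BSA, glycerol, Tween-20; compound pinned in; FRET-FV substrate; RT 20 min; Ex320/Em430; ΔFRET vs ADEP 5.8 microM, DMSO, no enzyme.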
GLP1R inv ag: inverse agonists of human GLP-1 receptor | Potency, µM (highest dose often 38.3 µM), for the others: at the top dose activity change, negative = inhibition, most hits filed as inhibitors | 410,000 compounds, 1.6% hits | HEK293 GLP-1R CRE-luciferase, luminescence, 24 h; GLP-1R form is constitutively active | P43220; further: potency means the concentration at half of the fitted maximal effect; on the % scale 0 is the no-effect control and ±100 the full control effect; nearly all actives have a fitted effect of over 55% in size
Target sequence (P43220 whole entry, looked up): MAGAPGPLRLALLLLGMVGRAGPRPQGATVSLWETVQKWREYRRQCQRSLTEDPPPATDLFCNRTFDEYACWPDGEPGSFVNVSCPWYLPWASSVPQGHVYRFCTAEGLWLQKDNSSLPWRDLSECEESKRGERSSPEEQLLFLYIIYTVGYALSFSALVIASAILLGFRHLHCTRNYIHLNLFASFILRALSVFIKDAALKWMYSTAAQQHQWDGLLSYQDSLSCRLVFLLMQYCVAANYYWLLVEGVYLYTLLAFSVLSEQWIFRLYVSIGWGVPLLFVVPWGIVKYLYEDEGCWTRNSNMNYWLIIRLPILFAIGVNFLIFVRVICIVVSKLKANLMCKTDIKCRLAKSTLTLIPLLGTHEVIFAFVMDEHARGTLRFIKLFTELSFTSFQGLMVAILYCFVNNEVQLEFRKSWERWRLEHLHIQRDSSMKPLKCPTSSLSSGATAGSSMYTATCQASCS
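qHTS in 1536-well format: reporter HEK293 cells expressing constitutive GLP-1R activity in DMEM + 10% Nu serum, 24 hr with compounds at 37 deg C, luminescence read after 12 min with detection reagent.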
GLP-1R agonist: activates the human GLP-1 receptor. Potency, µM (doses to about 45.6 µM), for the others: at the top dose activation, actives largely listed as activators. HEK293 GLP-1R CRE-luciferase, luminescence, 4-6 h; cells express a hypersensitive GLP-1R form. AID 624172. 380,000 compounds, 0.007% hits. P43220; further: potency means the concentration at half of the fitted maximal effect; % of control where 0% means no effect
GLP1R cytotox: cytotoxic in the GLP-1 receptor inverse agonist counter-screen | Potency, µM (titrated, usually from 38.3 µM), for inactives: at the highest dose activity change, negative = inhibition, hits mostly inhibitors | 410,000 compounds, 0.13% hits | HEK293 cAMP-luciferase reporter cells, luminescence, 24 h | AID 624418;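 further: loss of luciferase light is scored as toxicity; potency means the concentration at half of the fitted maximal effect; on the % scale 0 is the no-effect control and ±100 the full control effect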
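Luminescence readout: signal drop marks cytotoxicity. Plated cells grew 12 h at 37 °C, 5% CO2, received 23 nL compound for 24 h, then got luciferase reagent, read after 12 min at RT.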
p53 reactivator: restores transcriptional activity of mutant p53; H1299 p53-A138V BP100-luciferase reporter, luminescence, 24 h; Potency, µM (series often up to 92.2 µM), for inactives: top-dose activity change, positive = activation, actives largely listed as activators; 320,000 compounds, 0.063% hits; further: potency means the concentration at half of the fitted maximal effect; % of control where 0% means no effect; nearly all actives have a fitted effect of over 45% in size
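p53-null H1299 cells stably carrying temperature-sensitive p53-A138V and a BP100-luciferase reporter were pinned with compounds (4-point, 1:5 series) and held 24 hrs at 37 deg C. Luminescence was read 10 min after detection reagent.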
LDHA inh: blocks human lactate dehydrogenase A; AID 1347041; activity change, % (values are at about 110 or 230 µM); purified LDHA, NADH/diaphorase-resazurin fluorescence; active compounds read low; 480,000 compounds, 0.15% hits; P00338; in the data active means activity change below about -30%; inconclusive means mostly about -25% to -30%;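 further: plate controls were DMSO wells for no effect and wells without enzyme for full effect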
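Human LDH5 at 2 nM final in Tris HCl pH 7.4 with 0.06 mM NADH and 0.2 mM pyruvate, reacted 5 minutes at room temperature. Remaining NADH coupled via diaphorase/resazurin; resorufin fluorescence read at 0 and 20 minutes, normalized to enzyme-free and DMSO wells.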
* hit, by the source's call; i = inactive; ? = inconclusive; nt = no result shown. Hits are enriched below; roughly 2.9% of the tested compounds scored in any of these assays. Unless noted, the call rests on the fitted dose curve; in most records, active means well fitted curve in the direction sought with a large enough effect; inconclusive means small, poorly fitted or top-dose-only effect, or another doubt; inactive means no such curve, though single readings can be large; an effect the other way counts as inactive or inconclusive.

SMILES	ClpP mod	GLP1R inv ag	GLP-1R agonist	GLP1R cytotox	p53 reactivator	LDHA inh
CN(CCCCCCCCC(=O)/C=N/O)Cc1ccccc1	0%	14%	-7%	-28%	0%	2
COc1cccc2[nH]c3c(N4CCc5ccccc5C4)ncnc3c12	nt	28%	8%	0%	1%	2
Cc1ccc(N(CC(=O)NC2CCCC2)C(=O)CCC(=O)Nc2nccs2)cc1C	nt	-5%	0%	-11%	1%	-2
COc1ccc2[nH]cc(CCNC(=O)Nc3ccccc3)c2c1	?	?	6%	-4%	-3%	-4
c1ccc2c(c1)OC(CCCN1CCCCC1)c1ccccc1S2 (centres undefined)	-6%	7.9µM*	0%	-17%	-3%	-3
CCOC(=O)C1CCN(c2nc(-c3ccccc3)nc3c2oc2ccccc23)CC1	32µM*	?	7%	-15%	3%	-5
Cc1cccc(C(=O)Nc2cccc(-c3nc4ccccc4s3)c2C)c1	nt	nt	nt	nt	nt	4
O=C1c2ccccc2-c2onc3ccc(NCCCn4ccnc4)c1c23	1%	-13%	19%	13µM*	-8%	15
O=C(/C=C/c1ccc(Br)cc1)c1ccc(Cl)cc1	nt	nt	nt	nt	nt	11
Cc1ccc(S(=O)(=O)c2nnn3c2nc(NCc2cccs2)c2sccc23)cc1C	-14%	20%	nt	6%	nt	2
CC(C)(C)C(=O)Nc1cccc(-c2nc3ccccc3[nH]2)c1	?	?	6%	-5%	7%	-4
Cc1sc(N)c(C#N)c1C	14µM*	32%	0%	20%	5%	0
CC1CCN(Cc2c(C(=O)N/N=C/c3cc(Br)ccc3O)nnn2-c2nonc2N)CC1	nt	4µM*	-1%	124%	17%	-11
COc1cccc(/C=C/C(=O)OCC(=O)N2c3ccccc3CC2C)c1 (centres undefined)	4%	?	2%	-4%	nt	-2
Cc1ccc(NC(=O)N2CCCC(c3nc(-c4ccc(F)cc4)no3)C2)cc1 (centres undefined)	-1%	7.9µM*	1%	?	5%	-1
Cc1cccn2c(=O)c3cc(C(=O)NCCCN4CCCC4=O)n(C)c3nc12	16µM*	75%	22%	78%	8%	-2
CC(=O)NNC(=O)CSc1nnc(-c2ccccc2)c(-c2ccccc2)n1	-1%	5%	17%	4%	nt	6
CCCCNc1nc2c(-c3cccc(Br)c3)nnn2c2ccccc12	-8%	-4%	0%	1%	nt	1
COc1ccc(C2Nc3ccccc3C(=O)N2Cc2ccccc2Cl)cc1COc1ccc(NC(C)=O)cc1 (centres undefined)	nt	nt	nt	nt	nt	16
N#Cc1cnn2c(-c3ccccc3)ccnc12	25µM*	5%	15%	-8%	nt	2
Oc1ccc(Cc2ccccc2)c2cccnc12	nt	6.3µM*	26%	5%	nt	4
Nc1nc(-c2ccccc2Cl)cs1	-30%	-13%	0%	2%	nt	1
CSc1ccc(NC(=O)C(C)N2CCN(C)CC2)cc1 (centres undefined)	0%	4%	-4%	7%	-4%	-35*
c1ccc2nc(N3CCCC3)c(N3CCCCC3)nc2c1	1%	11µM*	13%	9%	nt	0
Cc1cccn2c(=O)c3cc(C(N)=S)c(=N)n(CCCOC(C)C)c3nc12	16µM*	1%	13%	i	-10%	16
